Only some compounds are listed: those with a hit (about 17% of all), similar ones and a draw of the others.
ATXN2 expr inh: inhibitors of ATXN2 expression | HEK-293 ATXN2-luciferase reporter, luminescence, 24 h | Potency, µM (highest dose often 57 µM), most hits filed as inhibitors | 360,000 compounds, 0.72% hits; further: nearly all actives have a fitted effect of over 55% in size
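ATXN2-luciferase reporter cells (luciferase flanked by upstream and downstream ATXN2 gene portions) were treated 24 h at 37 °C with compounds at up to 57 uM. SteadyGlo luminescence gave expression; GF-AFC fluorescence gave viability.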
ATXN viability: cell viability loss in ATXN counter-screen. S2 cells (HEK-293 line with an ATXN2-luciferase reporter) viability, CellTiter-Fluor protease fluorescence, 24 h. Potency, µM (titrated, usually from 56.7 µM), most hits filed as cytotoxic. 400,000 compounds, 0.49% hits; further: nearly all actives have a fitted effect of over 40% in size
DT40 TDP1 CPT: growth inhibition of DT40 Tdp1-/-;hTDP1 cells with camptothecin (screen for TDP1 inhibitors); AID 686979; 420,000 compounds, 12% hits; chicken DT40 Tdp1-/-;hTDP1 cells + 20 nM CPT, ATP luminescence, 48 h; Potency, µM (doses to about 46.2 µM), usual class: inhibitors; further: nearly all actives have a fitted effect of over 55% in size
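Chicken DT40 Tdp1-/- cells stably complemented with human TDP1 were seeded at 400 cells/well in medium containing 20 nM camptothecin, exposed to pin-transferred compounds, and grown at 37 °C for at least 48 hr. Viability was read as ATP luminescence.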
TDP1 cell noCPT: qHTS for Inhibitors of human tyrosyl-DNA phosphodiesterase 1 (TDP1): qHTS in cells in absence of CPT; DT40 Tdp1-/- hTDP1 cells, no CPT, ATP luminescence, 48 h; 420,000 compounds, 15% hits; Potency, µM (doses to about 46.2 µM), actives largely listed as inhibitors; further: nearly all actives have a fitted effect of over 55% in size
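A cellular qHTS used chicken DT40 cells lacking endogenous Tdp1 but carrying stably transfected human TDP1. Compounds were applied without camptothecin, and cell growth kinetics were judged by ATP-dependent luminescence after ≥48 hr.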
TGFb inhibitor: TGF-b pathway inhibition; 410,000 compounds, 1.2% hits; Potency, µM (highest dose often 46.1 µM), hits mostly inhibitors; HepG2 CAGA-GFP TGF-b/SMAD3 reporter, GFP fluorescence, 18 h; TGF-beta stimulated, 500 pg/mL final; further: nearly all actives have a fitted effect of over 65% in size
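Inhibition of TGF-beta-driven CAGA-GFP reporter expression in HEPG2 cells is measured by cellular GFP fluorescence after 18 h stimulation with 500 pg/mL recombinant TGF-beta in 1% FBS medium at 37 degrees C.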
HepG2 tox: HepG2 cytotoxicity, counter-screen for TGF-b inhibitors | HepG2 CAGA-GFP viability, ATP luminescence, 18 h | Potency, µM (highest dose often 46.1 µM), actives largely listed as cytotoxic | 410,000 compounds, 0.76% hits | AID 588856
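HepG2 CAGA-GFP cells (1000/well, DMEM with 1% FBS) received compound, then TGF-beta at 500 pg/mL final, and were incubated 18 hours at 37 degrees C. Viability was read by CellTiter-Glo luminescence. Media-only wells were set as complete cell-killing and DMSO as no toxicity.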
Numbers stand for hits; n = inactive; u = inconclusive; x = no result shown; [ ] = another dose, or the depositor's remark. The call rests on the fitted dose curve; in most records, active means well fitted curve in the direction sought with a large enough effect; inconclusive means small, poorly fitted or top-dose-only effect, or another doubt; inactive means no such curve, though single readings can be large; an effect the other way counts as inactive or inconclusive.

SMILES | ATXN2 expr inh | ATXN viability | DT40 TDP1 CPT | TDP1 cell noCPT | TGFb inhibitor | HepG2 tox
Nc1nnnn1-c1ccccc1 | n | n | n | n | x | x
COc1cccc(C2C=C(Nc3ccccc3)C(=O)N2c2ccccc2)c1 (centres undefined) | n[11.3 µM] | n | n | n | n | n
C=CCn1c(-c2ccc(N)cc2)nc2ccccc21 | n | n | u | n | n | n
CN(C)c1ccc(/C=C2\C=Cc3cc(N)ccc32)cc1 | x | x | u | 11.2µM | n | n
CCCCn1c(=O)[nH]c(=O)c2c1nc(Cn1ncc(Cl)c(Cl)c1=O)n2CCC | u | u | 4.61µM | 2.59µM | 6.31µM | 11.2µM
Nc1cc2c(cc1Br)-c1ccc(F)cc1C2O (centres undefined) | n | u | n | n | n | n
Cc1ccc(OCC(=O)N/N=C/c2cn(Cc3ccccc3)c3ccccc23)cc1 | x | u | n | u | u | n
CC(C)(C)NC(=O)C(c1ccncc1)n1c(=O)c(-c2ccco2)nc2ccccc21 (centres undefined) | x | x | n | n | x | x
Cc1cccc(NC(=O)CSc2ccc(-c3ccco3)nn2)c1C | n | n | n | n | n | n
CC(C)OCCCNC(=O)COCC(=O)Nc1ccc(OCCc2ccccc2)cc1 | n | n | 18.4µM | 13µM | u | n
NC(Cc1ccc(Cl)cc1)c1csc(Nc2ccc(C(=O)c3ccccc3)cc2)n1 (centres undefined) | u | x | 20.6µM | 20.6µM | 11.2µM | 10µM
O=C(Cc1ccc(Br)cc1)Nc1ncc([N+](=O)[O-])s1 | x | n | u | 13µM | u | n
CCCNc1ccc(C(=O)OCC)cc1[N+](=O)[O-] | n | n | n | n | n | n
CC1CCCCN1C(=O)CSc1nc2ccccc2nc1Cc1ccc(Cl)cc1 (centres undefined) | u | u | 18.4µM | u | u | n
Cc1cc(C(F)(F)F)c(C#N)c(SCC(=O)Nc2nc3ccccc3s2)n1 | n | n | u | 18.4µM | n | n
Cc1ccc(-c2c[n+](Cc3ccc(Cl)c(Cl)c3)c3n2CCC3)cc1 | n | n | 0.58µM | 0.52µM | u | n
CC(C)=CCC/C(C)=C/CNC(=O)C[C@H]1C[C@H](C(=O)N2CCOCC2)[C@@]2(C)c3[nH]c4cc(CCC(=O)N(C)C)ccc4c3CCN2C1=O | u | u | 23µM | 16µM | u | n
COc1ccccc1-c1c(C)oc2cc(OCC(=O)OCc3ccccc3)ccc2c1=O | n | n | u | n | n | n
CC(C)(C)N(Cc1ccccc1)C(=O)CN1C(=O)NC2(CCCCCC2)C1=O | n | n | u | n | n | n
Cc1cc(NS(=O)(=O)c2cccc([N+](=O)[O-])c2)no1 | n | n | n | n | n | n
CC(=O)c1cccc(NC(=O)c2cc3nc(C)cc(C)n3n2)c1 | n | n | n | u | n | n
Cc1onc(-c2ccccc2Cl)c1C(=O)Nc1ccc(Br)cc1 | n | n | n | n | n | n
COc1cccc(N2CCN(C(=O)c3cnn(-c4ccccc4Cl)c3C3CCN(C(=O)OC(C)(C)C)CC3)CC2)c1 | x | x | u | 20.6µM | u | n
COc1ccc(NC(=O)c2cccc3c(-c4cccnc4)coc23)cc1 | n | n | 12µM | 21µM | n | n
COc1ccc(Br)c2c1-c1nc(NC(=O)c3ccccc3F)sc1C2 | n | n | 21µM | 18µM | n | n
SMILES | ATXN2 expr inh | ATXN viability | DT40 TDP1 CPT | TDP1 cell noCPT | TGFb inhibitor | HepG2 tox
Cc1ccc(CNC(=O)c2ccc3c(=O)c(O)c(-c4ccc(C)cc4)[nH]c3c2)cc1 | n | x | 4.1µM | 6.5µM | u | n
CCCCCNC(=O)C(c1ccncc1)n1c(=O)c(-c2ccco2)nc2ccccc21 (centres undefined) | x | x | u | n | x | x
CCOc1ccc(NC(=O)CCc2c(C)nn(-c3ccc(N4CCCCC4)nn3)c2C)cc1 | n | n | u | u | n | n
COc1cc(C(=O)Oc2c(Sc3ccc(C)cc3)c(C)nn2-c2ccccc2)cc(OC)c1OC | n | n | n | n | n | n
O=C(N/N=C/c1ccccc1[N+](=O)[O-])c1ccc(COc2ccccc2-c2ccccc2)cc1 | n | n | 12µM | 12µM | n | n
COc1ccc(-c2cc(C(=O)N(C)Cc3ccccc3F)c3ccccc3n2)cc1OC | n | n | u | 18µM | n | n
Cc1ccc(CSC2=Nc3ccccc3C3=NC(CCC(=O)N4CCN(c5ccccc5)CC4)C(=O)N23)cc1 (centres undefined) | n | u | 21µM | 21µM | n | n
CC(=O)Nc1ccc(NC(=O)C(c2ccccc2)c2ccccc2)cc1 | n | n | n | n | n | n
COc1ccc(CCN2C(=O)CC(NNc3ccc([N+](=O)[O-])cc3)C2=O)cc1OC (centres undefined) | n | n | 21µM | 21µM | n | n
COc1ccc(C2=CC(=O)C[C@H](c3ccc4c(c3)OCO4)C2)cn1 | n | n | n | n | n | n
O=C(COC(=O)/C=C/c1ccc(F)cc1)Nc1ccccc1-c1ccccc1 | n[11.3 µM] | n | n | n | n | n
CCNC(=O)C1CCCN(C(=O)c2ccc(OC(F)F)cc2)CC1 (centres undefined) | n | n | n | n | n | n
Cc1ccc(NC(=O)CSCC(=O)N2CCN(c3cccc(C(F)(F)F)c3)CC2)cc1 | n | n | u | 15µM | u | n
Cc1ccc(Cc2nc3ccccc3nc2SCC(=O)N2CCCCC2)cc1 | x | x | u | 20.6µM | n | n
O=c1c(-c2ccc(F)cc2)nc2cnc(N3CCOCC3)nc2n1Cc1cccs1 | x | x | n | n | x | x
COc1cc(OC)cc(-c2nnc(NC(=O)c3ccc4c(c3)OCCO4)o2)c1 | x | n | 10µM | 8.2µM | n | n
COC(=O)c1ccc(NC(=O)CCn2cccn2)cc1 | n | n | n | n | n | n
Cc1ccc(-n2cc(CN(C)CCc3cn[nH]c3)c(-c3cccc(C)c3)n2)cc1 | u | n | n | n | n | n
O=C(NCCc1c[nH]c2ccccc12)C(=O)Nc1ccccc1 | n | n | n | u | n | n
O=C(CSc1ccc2nc(-c3ccccc3)cn2n1)Nc1cccc(F)c1 | n | n | u | u | n | n
Cc1ccc(Cl)cc1NC(=O)CN1C(=O)C(C)(C)c2cc(S(=O)(=O)N3CCCCC3)ccc21 | n | u | u | 23µM | n | n
